Reference: PubChem BioAssay (EPA / NIEHS)
Activity calls are given as the source filed them. How the source made its calls: active means hit-call score of the fitted dose curve at least 0.9, where 1 is the maximum; inactive means score below 0.9.

The compounds below were run on Pro-epidermal growth factor (Homo sapiens) (UniProt P01133) (assay: LTEA_HepaRG_EGF: Life Technologies and Expression Analysis (LTEA) Assay for Epidermal growth factor (EGF) using HepaRG (AID 2283489)). Settings: mRNA level, 48 h; actives raise or lower the signal.
How it was run: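 HepaRG, 48 h dosing, 100 uM top, half-log x8, 0.5% DMSO. Readout: TaqMan qRT-PCR (Fluidigm array), housekeeping-normalized. Gain or loss of signal fit vs DMSO.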

`Cc1ccc([N+](=O)[O-])cc1` was tested. Which outcome did it give?
The outcome was “inactive”.

For `C[C@]12C=CC3=C4CCC(=O)C=C4CC[C@H]3[C@@H]1CC[C@@H]2O`, which outcome is on record?
Its outcome is “inactive”.

How did the outcome turn out when `Nc1ccc(Cc2ccc(N)cc2)cc1` was run?
Its outcome is “inactive”.

With `O=[N+]([O-])C(Br)(CO)CO` as the compound, how does the outcome read?
The outcome was “inactive”.

How did the outcome turn out when `COC(=O)c1ccccc1N` was run?
Its outcome is “inactive”.

How did the outcome turn out when `O=[N+]([O-])c1ccc(Oc2ccc(Cl)cc2Cl)cc1` was run?
The outcome was “inactive”.

For `CC(C)(C)C(O)(CCc1ccc(Cl)cc1)Cn1cncn1` (stereo not given), which outcome is on record?
Its outcome is “inactive”.

For `CCCCCCCCOC(=O)c1ccc(C(=O)OCCCCCCCC)c(C(=O)OCCCCCCCC)c1`, which outcome is on record?
Its outcome is “inactive”.

Which outcome does the source give for `c1ccc2c(c1)oc1ccccc12` here?
The outcome was “inactive”.

For `O=C(O)C1C2CCC(O2)C1C(=O)O` (stereo not given), which AC50 is on record?
The AC50 was 13.9 µM (active).

For `N#CC(Br)Br`, which outcome is on record?
Its outcome is “inactive”.

How did the outcome turn out when `Clc1ccc(C(c2ccc(Cl)cc2)C(Cl)(Cl)Cl)cc1` was run?
The outcome was “inactive”.

Which outcome does the source give for `Oc1ccc2ccc3cccc4ccc1c2c34` here?
The outcome was “inactive”.

`ClC1=C(Cl)C2(Cl)C3C(Cl)C=CC3C1(Cl)C2(Cl)Cl` (stereo not given) was tested. Which outcome did it give?
The outcome was “inactive”.

How did the outcome turn out when `CC(C)(C)OOC(C)(C)CCC(C)(C)OOC(C)(C)C` was run?
The outcome was “inactive”.

`Nc1ccc(N=Nc2ccccc2)cc1` was tested. Which outcome did it give?
The outcome was “inactive”.

With `CCN(CC)N=O` as the compound, how does the outcome read?
Its outcome is “inactive”.

How did the outcome turn out when `COC(=O)Nc1nc2ccccc2[nH]1` was run?
The outcome was “inactive”.

`ClC1=C(Cl)[C@]2(Cl)[C@H]3[C@H]([C@@H]4C=C[C@H]3C4)[C@@]1(Cl)C2(Cl)Cl` was tested. Which outcome did it give?
Its outcome is “inactive”.

`O=C(N[C@H](c1ccccc1)[C@@H]1CN2CCC1CC2)c1c(Cl)ccc(C(F)(F)F)c1Cl` was tested. Which AC50 did it give?
The AC50 was 73.1 µM (active).

`c1ccc(N=Nc2ccccc2)cc1` was tested. Which outcome did it give?
Its outcome is “inactive”.

With `CN(C)c1ccc(C(=O)c2ccc(N(C)C)cc2)cc1` as the compound, how does the outcome read?
Its outcome is “inactive”.

With `Nc1ccc(Cl)cc1N` as the compound, how does the outcome read?
The outcome was “inactive”.

For `CS(=O)(=O)NC(=O)c1cc(Oc2ccc(C(F)(F)F)cc2Cl)ccc1[N+](=O)[O-]`, which outcome is on record?
The outcome was “inactive”.

These compounds were tested on Early growth response protein 1 (EGR1) transcription factor, EGR1 (gene 1958) (assay: LTEA_HepaRG_EGR1: Life Technologies and Expression Analysis (LTEA) Assay for Early growth response protein 1 (EGR1) transcription factor using HepaRG (AID 2283490)). Settings: mRNA level, 48 h; actives raise or lower the signal.
How it was run: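 Read-out is EGR1 mRNA level by qRT-PCR, normalized to three housekeeping genes and analysed for gain or loss of signal against 0.5% DMSO. Source cells: human HepaRG, treated 48 h at up to 100 uM in half-log dilutions.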

Which outcome does the source give for `Cc1ccc([N+](=O)[O-])cc1` here?
The outcome was “inactive”.

How did the outcome turn out when `Nc1ccc(Cc2ccc(N)cc2)cc1` was run?
The outcome was “inactive”.

For `O=[N+]([O-])C(Br)(CO)CO`, which outcome is on record?
Its outcome is “inactive”.

With `COC(=O)c1ccccc1N` as the compound, how does the outcome read?
Its outcome is “inactive”.

`CC(C)(C)C(O)(CCc1ccc(Cl)cc1)Cn1cncn1` (stereo not given) was tested. Which AC50 did it give?
Its AC50 is 90.1 µM (active).

Which outcome does the source give for `CCCCCCCCOC(=O)c1ccc(C(=O)OCCCCCCCC)c(C(=O)OCCCCCCCC)c1` here?
Its outcome is “inactive”.

For `c1ccc2c(c1)oc1ccccc12`, which outcome is on record?
The outcome was “inactive”.

With `O=C(O)C1C2CCC(O2)C1C(=O)O` (stereo not given) as the compound, how does the outcome read?
The outcome was “inactive”.

Which outcome does the source give for `c1ccc2c(c1)-c1cccc3cccc-2c13` here?
The outcome was “inactive”.

With `N#CC(Br)Br` as the compound, how does the outcome read?
The outcome was “inactive”.

With `CCC[CH2][Sn]([Cl])([CH2]CCC)[CH2]CCC` as the compound, how does the AC50 read?
The AC50 was 50 µM (active).

With `Clc1ccc(C(c2ccc(Cl)cc2)C(Cl)(Cl)Cl)cc1` as the compound, how does the outcome read?
The outcome was “inactive”.

Which outcome does the source give for `Oc1ccc2ccc3cccc4ccc1c2c34` here?
Its outcome is “inactive”.

With `[O-][Cl+]O` as the compound, how does the outcome read?
The outcome was “inactive”.

Which outcome does the source give for `ClC1=C(Cl)C2(Cl)C3C(Cl)C=CC3C1(Cl)C2(Cl)Cl` (stereo not given) here?
Its outcome is “inactive”.

How did the outcome turn out when `CC(C)(C)OOC(C)(C)CCC(C)(C)OOC(C)(C)C` was run?
The outcome was “inactive”.

How did the AC50 turn out when `Nc1ccc(N=Nc2ccccc2)cc1` was run?
The AC50 was 29.4 µM (active).

With `CC(C)N(Cc1ccccc1)C(=O)C(C)(C)C` as the compound, how does the outcome read?
The outcome was “inactive”.

`COC(=O)Nc1nc2ccccc2[nH]1` was tested. Which outcome did it give?
Its outcome is “inactive”.

`ClC1=C(Cl)[C@]2(Cl)[C@H]3[C@H]([C@@H]4C=C[C@H]3C4)[C@@]1(Cl)C2(Cl)Cl` was tested. Which outcome did it give?
The outcome was “inactive”.

For `O=C(N[C@H](c1ccccc1)[C@@H]1CN2CCC1CC2)c1c(Cl)ccc(C(F)(F)F)c1Cl`, which AC50 is on record?
The AC50 was 87.5 µM (active).

With `c1ccc(N=Nc2ccccc2)cc1` as the compound, how does the outcome read?
Its outcome is “inactive”.

`CN(C)c1ccc(C(=O)c2ccc(N(C)C)cc2)cc1` was tested. Which outcome did it give?
The outcome was “inactive”.

How did the AC50 turn out when `Nc1ccc(Cl)cc1N` was run?
The AC50 was 12.9 µM (active).

With `CS(=O)(=O)NC(=O)c1cc(Oc2ccc(C(F)(F)F)cc2Cl)ccc1[N+](=O)[O-]` as the compound, how does the outcome read?
The outcome was “inactive”.

What follows are compounds tested on Ezrin (EZR), EZR (gene 7430) (assay: LTEA_HepaRG_EZR: Life Technologies and Expression Analysis (LTEA) Assay for Ezrin (EZR) using HepaRG (AID 2283491)). Settings: mRNA level, 48 h; actives raise or lower the signal.
How it was run: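 EZR transcript levels came from Fluidigm qRT-PCR and were normalized to three housekeeping genes after 48 h chemical exposure of HepaRG cells. Dosing used an 8-point half-log series with a 100 uM top concentration in 0.5% DMSO, tested in duplicate; both directions were fitted versus vehicle.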

How did the outcome turn out when `CC(C)(C)C(O)(CCc1ccc(Cl)cc1)Cn1cncn1` (stereo not given) was run?
Its outcome is “inactive”.

`c1ccc2c(c1)-c1cccc3cccc-2c13` was tested. Which outcome did it give?
The outcome was “inactive”.

With `Clc1ccc(C(c2ccc(Cl)cc2)C(Cl)(Cl)Cl)cc1` as the compound, how does the AC50 read?
Its AC50 is 50 µM (active).

`[O-][Cl+]O` was tested. Which outcome did it give?
The outcome was “inactive”.

For `CCN(CC)N=O`, which outcome is on record?
The outcome was “inactive”.

Which outcome does the source give for `COC(=O)Nc1nc2ccccc2[nH]1` here?
Its outcome is “inactive”.

`CN(C)c1ccc(C(=O)c2ccc(N(C)C)cc2)cc1` was tested. Which outcome did it give?
Its outcome is “inactive”.

What follows are compounds tested on Cytochrome P450 3A7 (Homo sapiens) (UniProt P24462) (assay: LTEA_HepaRG_CYP3A7: Life Technologies and Expression Analysis (LTEA) Assay for CYP3A7 using HepaRG (AID 2283492)). Settings: mRNA level, 48 h; actives raise or lower the signal.
How it was run: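 Human HepaRG liver cells, 48 h post-plating, switched to serum-free induction medium and exposed in duplicate for 48 h. Dosing: 100 uM top, half-log dilutions, 8 points, 0.5% DMSO vehicle. Read-out: CYP3A7 mRNA, gain or loss fitted against DMSO baseline.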

Cytochrome P450 3A7 (Homo sapiens), sequence (P24462 whole entry, looked up): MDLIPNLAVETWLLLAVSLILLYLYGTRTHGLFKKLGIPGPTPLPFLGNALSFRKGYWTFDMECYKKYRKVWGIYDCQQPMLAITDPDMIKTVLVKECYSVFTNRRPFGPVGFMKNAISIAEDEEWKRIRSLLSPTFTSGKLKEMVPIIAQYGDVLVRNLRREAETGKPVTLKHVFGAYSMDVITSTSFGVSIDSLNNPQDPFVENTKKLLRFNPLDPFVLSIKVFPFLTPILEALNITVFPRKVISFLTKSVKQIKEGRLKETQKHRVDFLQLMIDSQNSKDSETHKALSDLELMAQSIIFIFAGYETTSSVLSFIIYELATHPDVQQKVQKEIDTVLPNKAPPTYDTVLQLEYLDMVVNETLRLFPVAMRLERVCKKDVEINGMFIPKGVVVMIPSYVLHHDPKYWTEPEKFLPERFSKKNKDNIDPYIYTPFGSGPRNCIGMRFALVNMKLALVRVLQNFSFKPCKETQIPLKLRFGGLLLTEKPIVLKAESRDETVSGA

For `c1ccc2c(c1)-c1cccc3cccc-2c13`, which AC50 is on record?
The AC50 was 9.36 µM (active).

Which outcome does the source give for `[O-][Cl+]O` here?
The outcome was “inactive”.

For `CC(C)N(Cc1ccccc1)C(=O)C(C)(C)C`, which AC50 is on record?
The AC50 was 11.5 µM (active).

Each compound was assayed on CYP3A5 (gene 1577) (assay: LTEA_HepaRG_CYP3A5: Life Technologies and Expression Analysis (LTEA) Assay for CYP3A5 using HepaRG (AID 2283493)). Settings: mRNA level, 48 h; actives raise or lower the signal.
How it was run: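 HepaRG plated 48 h, switched to serum-free induction medium, chemicals added 48 h (max 100 uM, half-log, 0.5% DMSO). RNA isolated; CYP3A5 by TaqMan qRT-PCR. Gain/loss vs DMSO.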

How did the outcome turn out when `Cc1ccc([N+](=O)[O-])cc1` was run?
Its outcome is “inactive”.

Which outcome does the source give for `Nc1ccc(Cc2ccc(N)cc2)cc1` here?
The outcome was “inactive”.

For `O=[N+]([O-])C(Br)(CO)CO`, which outcome is on record?
Its outcome is “inactive”.

For `COC(=O)c1ccccc1N`, which outcome is on record?
The outcome was “inactive”.

How did the outcome turn out when `O=[N+]([O-])c1ccc(Oc2ccc(Cl)cc2Cl)cc1` was run?
The outcome was “inactive”.

For `CC(C)(C)C(O)(CCc1ccc(Cl)cc1)Cn1cncn1` (stereo not given), which outcome is on record?
Its outcome is “inactive”.

Which outcome does the source give for `CCCCCCCCOC(=O)c1ccc(C(=O)OCCCCCCCC)c(C(=O)OCCCCCCCC)c1` here?
Its outcome is “inactive”.

Which outcome does the source give for `c1ccc2c(c1)oc1ccccc12` here?
Its outcome is “inactive”.

With `O=C(O)C1C2CCC(O2)C1C(=O)O` (stereo not given) as the compound, how does the outcome read?
Its outcome is “inactive”.

`c1ccc2c(c1)-c1cccc3cccc-2c13` was tested. Which outcome did it give?
Its outcome is “inactive”.

For `N#CC(Br)Br`, which outcome is on record?
Its outcome is “inactive”.

For `CCC[CH2][Sn]([Cl])([CH2]CCC)[CH2]CCC`, which AC50 is on record?
The AC50 was 82.8 µM (active).

Which outcome does the source give for `Oc1ccc2ccc3cccc4ccc1c2c34` here?
The outcome was “inactive”.

`[O-][Cl+]O` was tested. Which outcome did it give?
Its outcome is “inactive”.

How did the outcome turn out when `ClC1=C(Cl)C2(Cl)C3C(Cl)C=CC3C1(Cl)C2(Cl)Cl` (stereo not given) was run?
The outcome was “inactive”.

For `CC(C)(C)OOC(C)(C)CCC(C)(C)OOC(C)(C)C`, which outcome is on record?
Its outcome is “inactive”.

With `Nc1ccc(N=Nc2ccccc2)cc1` as the compound, how does the AC50 read?
The AC50 was 14.2 µM (active).

How did the outcome turn out when `CCN(CC)N=O` was run?
Its outcome is “inactive”.

Which outcome does the source give for `CC(C)N(Cc1ccccc1)C(=O)C(C)(C)C` here?
The outcome was “inactive”.

`COC(=O)Nc1nc2ccccc2[nH]1` was tested. Which outcome did it give?
Its outcome is “inactive”.

For `ClC1=C(Cl)[C@]2(Cl)[C@H]3[C@H]([C@@H]4C=C[C@H]3C4)[C@@]1(Cl)C2(Cl)Cl`, which outcome is on record?
The outcome was “inactive”.

With `O=C(N[C@H](c1ccccc1)[C@@H]1CN2CCC1CC2)c1c(Cl)ccc(C(F)(F)F)c1Cl` as the compound, how does the outcome read?
Its outcome is “inactive”.

With `c1ccc(N=Nc2ccccc2)cc1` as the compound, how does the outcome read?
The outcome was “inactive”.

Which outcome does the source give for `CN(C)c1ccc(C(=O)c2ccc(N(C)C)cc2)cc1` here?
The outcome was “inactive”.

With `Nc1ccc(Cl)cc1N` as the compound, how does the AC50 read?
The AC50 was 17.3 µM (active).

For `CS(=O)(=O)NC(=O)c1cc(Oc2ccc(C(F)(F)F)cc2Cl)ccc1[N+](=O)[O-]`, which outcome is on record?
Its outcome is “inactive”.
